From PubChem BioAssay AID1259400 (National Center for Advancing Translational Sciences (NCATS), 2018)
Hit rate of the full screen: of about 350,000 compounds, about 2,100 (0.6%) were called active. Roughly 1% stayed inconclusive and do not appear here. The entries come from a sample that favours actives as a whole. Unmarked numbers belong to inactive results.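 Rule for the calls: active = activity change of -60% or lower, but not beyond a set lower limit; inconclusive = change between -60% and -40%, or beyond the set limit; inactive = change above -40%.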

Biological target: Relaxin receptor 1 (Homo sapiens) (UniProt Q9HBX9)
Assay: qHTS Assay for Antagonists of the Relaxin Receptor RXFP1
Conditions: HEK293-RXFP1, relaxin-stimulated cAMP HTRF, 30 min; at 57.5 µM; hits give low values
% is set by controls: 0 for no effect and ±100 for the full control effect.

Chain of Relaxin receptor 1 (Homo sapiens) (Q9HBX9 whole entry, looked up): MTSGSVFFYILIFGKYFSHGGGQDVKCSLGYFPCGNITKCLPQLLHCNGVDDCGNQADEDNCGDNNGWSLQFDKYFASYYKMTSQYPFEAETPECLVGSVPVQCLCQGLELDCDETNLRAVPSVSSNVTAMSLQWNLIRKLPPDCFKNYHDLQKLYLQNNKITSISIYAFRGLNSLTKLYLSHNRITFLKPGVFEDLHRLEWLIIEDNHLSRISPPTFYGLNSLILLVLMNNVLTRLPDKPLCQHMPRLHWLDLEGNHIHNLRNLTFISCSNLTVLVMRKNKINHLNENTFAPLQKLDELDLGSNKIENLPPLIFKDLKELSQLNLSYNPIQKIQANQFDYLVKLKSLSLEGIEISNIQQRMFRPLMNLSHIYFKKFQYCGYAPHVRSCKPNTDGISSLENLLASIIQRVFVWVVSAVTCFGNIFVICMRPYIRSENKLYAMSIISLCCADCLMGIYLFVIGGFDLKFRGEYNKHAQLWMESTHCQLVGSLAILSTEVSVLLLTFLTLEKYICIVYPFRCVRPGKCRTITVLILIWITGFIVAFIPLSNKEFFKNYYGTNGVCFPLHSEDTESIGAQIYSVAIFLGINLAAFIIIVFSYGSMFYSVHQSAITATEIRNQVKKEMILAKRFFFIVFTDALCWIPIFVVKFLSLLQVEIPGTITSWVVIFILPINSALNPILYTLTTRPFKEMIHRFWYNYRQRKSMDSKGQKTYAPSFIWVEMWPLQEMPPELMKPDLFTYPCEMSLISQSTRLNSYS

Q: How did the activity change, negative = inhibition turn out when `CCOC(=O)c1c(NC(=O)CSc2nnc(CNc3ccc(C)cc3C)o2)sc(C)c1C` was run?
A: -10.8%

Q: For `CCc1cccc(NC(=O)CN(C)S(=O)(=O)c2ccc3[nH]c4c(c3c2)CCCC4)c1`, which activity change, negative = inhibition is on record?
A: -7.15%

Q: How did the activity change, negative = inhibition turn out when `COc1ccc(-c2csc(Nc3cccc(C)n3)n2)cc1OC` was run?
A: -15.8%

Q: How did the activity change, negative = inhibition turn out when `O=C(COC(=O)c1ccc(Oc2ccccc2)cc1)Nc1nnc(-c2ccccc2)o1` was run?
A: -76.2% (active)

Q: How did the activity change, negative = inhibition turn out when `CCOc1ccc(N(CC)S(=O)(=O)N2CCCC(C(=O)NCc3ccc(Cl)cc3)C2)cc1` (stereo not given) was run?
A: -18.5%

Q: `O=C(c1ccco1)n1nc(-c2ccc(Cl)cc2)nc1NCc1ccccc1` was tested. Which activity change, negative = inhibition did it give?
A: -6.49%

Q: For `C=CS(=O)c1sc(Cl)c(N2CCOCC2)c1[N+](=O)[O-]` (stereo not given), which activity change, negative = inhibition is on record?
A: -60.3% (active)

Q: `CC(Nc1nc(N2CCCC2)nc2ccccc12)c1ccccc1` (stereo not given) was tested. Which activity change, negative = inhibition did it give?
A: -10.3%

Q: `CCOC(=O)N1CCc2c(sc3c2c(=O)n(Cc2ccccc2)c(=O)n3CC(=O)Nc2cccc(C)c2)C1` was tested. Which activity change, negative = inhibition did it give?
A: 4.91%

Q: How did the activity change, negative = inhibition turn out when `Cc1ccc(-c2cnc(NCc3ccc(C(C)C)cc3)n2C)cc1` was run?
A: -10.2%

Q: With `CCOc1ccc(C(NC(=O)c2cc(OC)c(OC)c(OC)c2)c2cc(Cl)c3cccnc3c2O)cc1` (stereo not given) as the compound, how does the activity change, negative = inhibition read?
A: -12.8%

Q: With `CC(=O)c1c(C)[nH]c(=S)c(C#N)c1-c1ccc(F)cc1` as the compound, how does the activity change, negative = inhibition read?
A: 7.17%

Q: Which activity change, negative = inhibition does the source give for `OCCN(Cc1ccccc1)Cc1ccc(Cl)cc1` here?
A: -15.6%

Q: How did the activity change, negative = inhibition turn out when `Cc1cccc(N2CCN(c3c(CN4CCCC4)c(=O)oc4ccccc34)CC2)c1C` was run?
A: -2.93%

Q: `CCC(=O)Nc1ccc(C)cc1-c1nc2ccccc2n(Cc2ccccc2)c1=O` was tested. Which activity change, negative = inhibition did it give?
A: -2.19%

Q: `CCc1nnc(NC(=O)c2ccco2)s1` was tested. Which activity change, negative = inhibition did it give?
A: 0.195%

Q: For `O=S(=O)(NCC(c1ccccc1)N1CCc2ccccc21)c1ccccc1` (stereo not given), which activity change, negative = inhibition is on record?
A: -18.8%

Q: For `COc1ccc(CNC(=O)CSCc2nc(-c3ccccc3F)oc2C)cc1`, which activity change, negative = inhibition is on record?
A: -25.8%

Q: With `COc1cc(OC)c(OC)cc1/C=C/c1nc2ccccc2c(=O)n1-c1ccc(Br)c(C)c1` as the compound, how does the activity change, negative = inhibition read?
A: -16.8%

Q: `CCc1ccc(NC(=O)C2CCCN2S(=O)(=O)c2ccc3nc(-c4ccccc4)[nH]c3c2)cc1` (stereo not given) was tested. Which activity change, negative = inhibition did it give?
A: -3.72%

Q: Which activity change, negative = inhibition does the source give for `O=C(CSc1ccc([N+](=O)[O-])cn1)Nc1ccc(N2CCOCC2)cc1` here?
A: -66.8% (active)

Q: Which activity change, negative = inhibition does the source give for `O=C(CN1CCSc2ccccc21)N1CCN(c2ccccc2)CC1` here?
A: -6.69%

Q: Which activity change, negative = inhibition does the source give for `COC(=O)c1nc(Cl)c(Cl)nc1N` here?
A: -98.8% (active)

Q: Which activity change, negative = inhibition does the source give for `O=C(CSc1nccn1-c1ccc(F)cc1)Nc1cccc2ccccc12` here?
A: 1.1%

Q: For `O=C(COc1ccc(Cl)cc1)N(Cc1ccco1)Cc1ccco1`, which activity change, negative = inhibition is on record?
A: -34.6%
